From PubChem BioAssay AID1159580 (chemical genetic matrix, 2015)
“And” between values parts separate entries of the source, which are not always exact repeats. Identical values can stand only once. About 2,000 (36%) of roughly 5,500 compounds were called active. Another 18% or so got no clear call; they are omitted. No stated cut-off is given here; in the data, active means normalized growth mostly below about 0.91 (no sharp cut-off); inconclusive means no clear call, values can overlap the other calls; inactive means mostly above about 0.92. The list shows a part of the results.

Experiment: chemical genetic growth profiling, strain panel (AID 1159580);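 further: tested at 20 µM; growth read once vehicle control cultures reached saturation at 30 °C; 1 = growth at the plate median or of vehicle wells; lower values mean less growth of the strain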
Conditions: S. cerevisiae deletion strains, growth OD

Measured: normalized growth

O=c1[nH]oc2c1CCNC2
inactive: locus YAL013W, strain DEP1, active compounds read low 1 and 1.01 | locus YAL021C, strain ccr4, active compounds read low 1.01 | locus YAL026C, strain drs2, active compounds read low 1.01 | locus YAL030W, strain snc1, active compounds read low 0.998 | locus YAL040C, strain CLN3, active compounds read low 0.99 | locus YBL061C, strain skt5, active compounds read low 1 | locus YBR009C, strain hhf1, active compounds read low 0.987 | locus YBR021W, strain FUR4, active compounds read low 1.01 | locus YBR023C, strain chs3, active compounds read low 0.998 | locus YBR171W, strain sec66, active compounds read low 0.985 | locus YBR229C, strain ROT2, active compounds read low 1 | locus YBR231C, strain swc5, active compounds read low 0.976 | locus YBR279W, strain paf1, active compounds read low 1.01 | locus YCL011C, strain gbp2, active compounds read low 1.01 | locus YCL016C, strain dcc1, active compounds read low 1 | locus YCL029C, strain bik1, active compounds read low 0.97 | locus YCL061C, strain MRC1 (second series), active compounds read low 1 | locus YCL069W, strain vba3, active compounds read low 1 | locus YCR088W, strain abp1, active compounds read low 0.999 | locus YDL005C, strain med2, active compounds read low 1 | locus YDL035C, strain GPR1, active compounds read low 0.999 | locus YDL040C, strain nat1, active compounds read low 0.992 | locus YDL074C, strain BRE1, active compounds read low 1.04 | locus YDL101C, strain DUN1, active compounds read low 1.01 | locus YDL134C, strain PPH21, active compounds read low 1.01 | locus YDL185W, strain tfp1, active compounds read low 0.964 | locus YDL192W, strain arf1, active compounds read low 0.976 | locus YDR001C, strain nth1, active compounds read low 0.996 | locus YDR069C, strain doa4, active compounds read low 0.993 | locus YDR101C, strain arx1, active compounds read low 0.997 | locus YDR137W, strain rgp1, active compounds read low 1.02 | locus YDR150W, strain NUM1, active compounds read low 0.996 and 0.999 | locus YDR159W, strain sac3, active compounds read low 0.973 | locus YDR162C, strain NBP2, active compounds read low 1.02 | locus YDR195W, strain ref2 0.947 | locus YDR297W, strain sur2, active compounds read low 1.01 | locus YDR318W, strain mcm21, active compounds read low 0.966 | locus YDR334W, strain swr1, active compounds read low 1 | locus YDR335W, strain msn5, active compounds read low 1 | locus YDR363W, strain ESC2, active compounds read low 1.01 | locus YDR388W, active compounds read low 0.986 | locus YDR392W, strain spt3, active compounds read low 1.01 | locus YDR502C, strain sam2, active compounds read low 1 | locus YEL003W, strain gim4, active compounds read low 0.998 | locus YEL037C, strain rad23, active compounds read low 0.999 | locus YEL061C, strain CIN8 (second series), active compounds read low 0.998 | locus YEL061C, strain CIN8, active compounds read low 0.999 | locus YER002W, strain NOP16, active compounds read low 1 | locus YER015W, strain faa2, active compounds read low 1.01 | locus YER016W, strain bim1, active compounds read low 1 | locus YER110C, active compounds read low 0.967 | locus YER111C, strain swi4, active compounds read low 0.994 | locus YER155C, strain BEM2 (second series), active compounds read low 0.978 | locus YER155C, strain BEM2, active compounds read low 0.998 | locus YER167W, strain BCK2, active compounds read low 0.973 | locus YFR010W, strain ubp6, active compounds read low 1.01 | locus YGL078C, strain dbp3, active compounds read low 0.994 | locus YGL086W, strain mad1, active compounds read low 0.963 | locus YGL167C, strain pmr1, active compounds read low 0.999 | locus YGL173C, strain kem1, active compounds read low 1.01 | locus YGL227W, strain vid30, active compounds read low 0.994 | locus YGL240W, strain doc1, active compounds read low 0.988 | locus YGL248W, strain PDE1, active compounds read low 1 | locus YGL253W, strain hxk2, active compounds read low 1.02 | locus YGR078C, strain PAC10, active compounds read low 1.03 and 0.994 | locus YGR135W, strain pre9, active compounds read low 1.01 | locus YGR229C, strain SMI1, active compounds read low 1.03 | locus YGR252W, strain gcn5, active compounds read low 0.97 | locus YHR013C, strain ard1, active compounds read low 0.998 | locus YHR027C, strain rpn1, active compounds read low 1.01 | locus YHR030C, strain SLT2, active compounds read low 0.992 and 1.01 | locus YHR079C, strain IRE1 (second series), active compounds read low 1 | locus YHR079C, strain IRE1, active compounds read low 1.03 | locus YHR094C, strain hxt1, active compounds read low 0.973 | locus YHR129C, strain ARP1, active compounds read low 1 | locus YHR142W, strain chs7, active compounds read low 1.03 | locus YHR200W, strain rpn10, active compounds read low 0.975 | locus YIL066C, strain RNR3, active compounds read low 1.01 | locus YIL073C, strain SPO22, active compounds read low 0.902 | locus YIL125W, strain kgd1, active compounds read low 0.987 | locus YIR030C, strain dcg1, active compounds read low 0.982 | locus YJL092W, strain hpr5, active compounds read low 0.998 | locus YJL095W, strain BCK1 (second series), active compounds read low 0.999 | locus YJL095W, strain BCK1, active compounds read low 1.06 and 1.02 | locus YJL115W, strain asf1, active compounds read low 1.01 | locus YJL129C, strain trk1, active compounds read low 1 | locus YJL134W, strain LCB3, active compounds read low 0.994 | locus YJL154C, strain vps35, active compounds read low 0.995 | locus YJL164C, strain tpk1, active compounds read low 1 | locus YJL166W, strain qcr8, active compounds read low 0.965 | locus YJL168C, strain set2, active compounds read low 0.988 | locus YJL187C, strain SWE1 (second series), active compounds read low 1.02 | locus YJR043C, strain POL32, active compounds read low 0.987 | locus YJR066W, strain TOR1, active compounds read low 0.921 | locus YJR075W, strain HOC1, active compounds read low 1.08
